# Bioassay records (PubChem BioAssay)
# TDP1 cell CPT: DT40-hTDP1 cell growth loss with CPT; Potency, µM (series often up to 46.2 µM), without a hit: top-dose activity change, negative = growth inhibition, hits mostly inhibitors; chicken DT40 Tdp1-/-;hTDP1 cells + 20 nM CPT, ATP luminescence, 48 h; AID 686979; 12% of 420,000 active; note: potency is the fitted concentration of half-maximal effect; nearly all actives have a fitted effect of over 55% in size
#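 Chicken DT40 Tdp1-/- cells complemented with human TDP1, 400 cells/well, exposed to compounds plus 20 nM camptothecin for at least 48 h at 37 C; viability read as ATP content by CellTiter-Glo luminescence.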
# HT1080 IDH1KD tx: HT-1080 IDH1 knockdown cell toxicity (counter line); Potency, µM (doses to about 46.1 µM), for the others: at the top dose activity, negative = toxicity, hits mostly cytotoxic; HT-1080 IDH1 knockdown viability, ATP luminescence, 48 h; 2% of 360,000 active;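 note: potency is the fitted concentration of half-maximal effect; 0% = DMSO wells and -100% = cell-free medium wells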
#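 Cytotoxicity counter-line: IDH1KD HT-1080, 48 h, CellTiter-Glo. Curves classed by r2, magnitude and activity.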
# uPA generation: inhibitors of cell surface uPA generation. cell surface uPA generation assay, qHTS. Potency, µM (series often up to 38.3 µM), for inactives: at the highest dose activity change, negative = inhibition, actives largely listed as inhibitors. 0.31% of 330,000 active. AID 540303; active = well fitted inhibition curve with a large enough effect; inconclusive = small, poorly fitted or top-dose-only effect; inactive = no such curve, though single readings can be large or run the other way; tested in mouse RAW 264.7 cells; note: potency is the fitted concentration of half-maximal effect; nearly all actives have a fitted effect of over 55% in size
# TDP1 cell noCPT: qHTS for Inhibitors of human tyrosyl-DNA phosphodiesterase 1 (TDP1): qHTS in cells in absence of CPT. DT40 Tdp1-/- hTDP1 cells, no CPT, ATP luminescence, 48 h. Potency, µM (top dose mostly 46.2 µM), without a hit: at the highest dose activity change, negative = growth inhibition, most hits filed as inhibitors. 15% of 420,000 active; note: potency is the fitted concentration of half-maximal effect; nearly all actives have a fitted effect of over 55% in size
#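 Luminescent ATP content (CellTiter-Glo) served as the growth readout. Knockout chicken DT40 cells expressing human TDP1 were exposed to compounds without camptothecin for a minimum 48 hr at 37 °C.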
# IL-1B inflam inh: inhibitors of inflammasome signaling (IL-1 beta secretion); activity change, % at 57.5 µM; THP-1 LPS/ATP IL-1B secretion, AlphaLISA, 16 h; active compounds read low; 4.7% of 360,000 active; AID 743279; in the data active = activity change below about -50%; inconclusive = mostly about -30% to -49%
#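 THP-1 cells pretreated 1 hr with compounds (up to 57.5 uM final), then stimulated with LPS (250 ng/mL final) plus ATP (1.25 mM final); secreted IL-1B measured by AlphaLISA after 16 hr, decreased signal indicating inhibition.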
# HT1080-NT tox: kills 2HG-producing HT-1080-NT fibrosarcoma cells; Potency, µM (doses to about 46.1 µM), for inactives: at the highest dose activity, negative = less viability, usual class: cytotoxic; AID 686970; HT-1080-NT fibrosarcoma viability, CellTiter-Glo ATP luminescence, 48 h; 1.6% of 360,000 active;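 note: NT is the 2HG producing partner of a matched IDH1 knockdown line; potency is the fitted concentration of half-maximal effect; 0% = DMSO-treated cells and -100% = media-only wells without cells; nearly all actives have a fitted effect of over 55% in size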
#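 Compounds were tested in concentration-response format on HT-1080-NT cells for 48 hours at 37 degrees C. Cell viability came from CellTiter-Glo luminescence; curves were classified by r2, response magnitude and activity.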
# Starred values were filed as active, the others as inactive; i = inactive; ? = inconclusive; · = not tested or not shown; [ ] = remark or other dose. In the library only some 19% were active in any assay of this set; here they are far more common. Unless noted, calls come from the whole dose curve; as a rule, active = well fitted curve in the direction sought with a large enough effect; inconclusive = small, poorly fitted or top-dose-only effect, or another doubt; inactive = no such curve, though single readings can be large; an effect the other way counts as inactive or inconclusive. Unless noted, % is set by controls: 0 for no effect and ±100 for the full control effect.
SMILES,TDP1 cell CPT,HT1080 IDH1KD tx,uPA generation,TDP1 cell noCPT,IL-1B inflam inh,HT1080-NT tox
CCOc1cc(/C=C2/N=C(c3ccc4c(c3)OCO4)OC2=O)ccc1OC(C)=O,?,0%,0%,?,-23,-3%
O=C(CN1C(=O)CCC1=O)Nc1cccc2c1C(=O)NC2=O,-8%,2%,7%,-6%,46,-10%
CCOC(=O)c1sc(NC(=O)CSc2n[nH]c(-c3ccccc3)n2)c(C#N)c1C,12µM*,?,2%,?,-16,?
COc1ccc(C(=O)c2oc3ccc(OC)cc3c2N)cc1,?,10%,6%,16µM*,?,10%
Cc1[nH]c2ccccc2c1/C=N/NC(=S)NC(C)C,?,?,2%,?,-30,?
COc1ccccc1N1CCN(S(=O)(=O)CCNC(=O)C23CC4CC(CC(C4)C2)C3)CC1,?,-26%,-25%,?,-6,?
Cc1c(N2CCCCC2)[nH]c2ccccc12,?,4%,·,10µM*,-3,-1%
N#CC1=C(Nc2ccccc2Cl)SC(c2ccncc2)NC1=O (configuration not stated),-20%,24%,·,2%,-12,16%
CCOC(=O)[C@H]1[C@H]2COc3ccc(Br)cc3[C@@H]2N2C(=O)c3ccc(Cl)cc3NC(=O)[C@@]12C,18µM*,7%,-47%,18µM*,?,5%
COCCN(C(=O)CCC(=O)Nc1cc(C)on1)C(C(=O)NC1CCCC1)c1ccc(C(C)C)cc1 (configuration not stated),-8%,-19%,-4%,?,-29,-5%
CCc1ccc(-c2nc(CN3CCCC(C(=O)NCCc4ccc(OC)c(OC)c4)C3)c(C)o2)cc1 (configuration not stated),23µM*,?,-4%,13µM*,-59*,-30%
O=C(c1cc(Cl)nc2ccccc12)N(Cc1nnc(-c2ccccc2Cl)o1)C1CC1,16µM*,-10%,-1%,21µM*,-7,-6%
O=C(NCCCN1CCN(CCCNC(=O)c2cccc(Cl)c2)CC1)c1cccc(Cl)c1,18µM*,1%,1%,?,-57*,-1%
CCNc1ncc2nc(-c3ccc(F)cc3)c(=O)n(C)c2n1,?,·,·,-24%,·,·
C#CCOCCOCCOCCNc1nc(N2CCN(C(=O)CCCCCCCCCCNC(=O)[C@H]([C@@H](C)CC)n3cc(CCCCCN)nn3)CC2)nc(N2CCN(C(=O)CCCCCCCCCCNC(=O)[C@@H]([C@H](C)O)n3cc(C)nn3)CC2)n1,16µM*,?,?,?,-68*,?
Cc1nn(CCCC(=O)Nc2cc(Oc3ccc(F)cc3)cc([N+](=O)[O-])c2)c(C)c1[N+](=O)[O-],?,-11%,-6%,?,0,-4%
O=C(Nc1nnc([C@@H]2C[C@H](O)[C@@H](CO)O2)s1)c1cccc(OC(F)(F)F)c1,0%,3%,·,-20%,5,21%
CCN1C(=O)[C@H]2[C@@H](c3ccc(OC)cc3)N[C@]3(CCCN(Cc4ccc(F)cc4)C3=O)[C@H]2C1=O,-25%,9%,·,?,35,14%
COc1cc(OC)cc(C(=O)N2CCN(S(=O)(=O)c3ccc(Cl)s3)CC2)c1,3%,11%,-9%,-15%,?,-6%
CC(C)(C)c1nc2ccccc2c2nnc(SCC(=O)NCc3ccco3)n12,?,2%,10%,?,0,13%
CCNC(=O)c1ccc2c(c1)sc1nc(-c3cccc(OC)c3)cn12,6.5µM*,·,·,7.3µM*,·,·
COc1ccc(/C=N/NC(=O)CCC(=O)Nc2ccc(Br)cc2)c(OC)c1,?,?,2%,?,-75*,?
N=c1c2c(ncn1CCN1CCOCC1)Oc1ccc3ccccc3c1C2c1ccccc1 (configuration not stated),-10%,-7%,0%,20%,?,-1%
COc1ccc(NC(=O)c2ccc3ccccc3n2)cc1S(=O)(=O)N1CCCCC1,21µM*,-12%,-24%,16µM*,?,1%
O=c1c2ccccc2oc2cc(-c3ccc4[nH]ccc4c3)ccc12,1.8µM*,3.7µM*,?,2.1µM*,35,?
SMILES,TDP1 cell CPT,HT1080 IDH1KD tx,uPA generation,TDP1 cell noCPT,IL-1B inflam inh,HT1080-NT tox
Cn1c(=O)n(C)c2cc(/C=N/NC(=S)NCc3ccccc3)ccc21,?,-29%,-3%,26µM*,-17,-20%
Cc1noc(C)c1CSc1nc2ccccc2c(=O)n1-c1ccc(F)cc1F,8.2µM*,16µM*,-17%,7.3µM*,-12,?
O=C1N(c2ccccc2C(F)(F)F)O[C@@]1(c1ccccc1)C1CCCCC1,13µM*,?,-9%,?,-16,?
COc1cc(-c2noc(C)c2C#Cc2ccc(N)cc2)cc(OC)c1OC,0.82µM*,0.65µM*,?,0.52µM*,69,0.82µM*
Cc1ccc(C)c(CN2C(=O)c3ccccc3S(=O)(=O)c3ccc(C(=O)NCc4ccccc4)cc32)c1,20%,·,·,-17%,·,·
CN(C)CCNC(=O)c1cccc(-c2cnc3c(NC=O)cc(-c4ccc(F)cc4)cn23)c1,4.6µM*,23µM*,·,5.2µM*,-8,?
Cc1cc(C)c(-c2c(O)c3cccnc3n(C)c2=O)c(C)c1,0%,11%,-1%,-5%,-7,5%
CCOC(=O)c1c(S(=O)(=O)N2CCC(C(=O)N3CCN(c4ccc(F)cc4)CC3)CC2)c(C)n(C)c1C,-18%,·,·,-29%,·,·
CCCCNC(=O)C[C@@H]1C[C@@]2(C(=O)OCC)CCC=C2N(Cc2ccc(Cl)cc2Cl)C1=O,?,?,·,16µM*,?,?
O=C(c1ccc(S(=O)(=O)Cc2cc(F)ccc2F)c([N+](=O)[O-])c1)N1CCCC1,3.3µM*,21µM*,-19%,2.9µM*,-108*,?
O=C(Nc1ccc(C(=O)O)cc1)Nc1cccc2ccccc12,1%,1%,-6%,3%,15,-1%
O=c1c2ccccc2c(-c2ccccc2)nn1-c1ccc(Cl)c(Cl)c1,?,9%,-1%,?,-9,15%
COc1ccc(NC(=O)C2(C)CCN2Cc2ccc(OC(F)(F)F)cc2)cc1OC (configuration not stated),23µM*,-21%,·,?,-3,4%
O=C1c2ccccc2C(=O)N1CCc1c(-c2[nH]c3ccccc3c2CCN2C(=O)c3ccccc3C2=O)[nH]c2ccccc12,21µM*,13%,-4%,18µM*,15,8%
COc1ccc(NC(=O)C(Cc2ccccc2)NS(=O)(=O)c2ccc3c(c2)CCN3C(C)=O)cc1 (configuration not stated),-29%,·,·,?,·,·
CCOC(=O)C1(C)C=C(Nc2cccc(C(=O)O)c2)C(=O)N1c1ccccc1 (configuration not stated),?,·,·,21%,·,·
Cc1ccc(C(C)C)c(OCC(O)CN2CCc3ccccc3C2)c1 (configuration not stated),?,?,-4%,?,-101*,?
CCc1cc(SC#N)cc(C)c1NC(=O)CCl,1.5µM*,?,-7%,1.6µM*,-101*,?
CCOc1c(Br)cc(CNc2ccc(N3CCOCC3)cc2)cc1OC,?,-16%,2%,?,-20,-4%
COc1ccc(-c2coc3cc(OC(C)=O)c(OC)cc3c2=O)cc1,-1%,2%,?,-20%,8,10%
Oc1ccccc1CN(Cc1ccco1)CC(O)COCc1ccc(Cl)cc1 (configuration not stated),15µM*,?,5%,18µM*,-99*,?
